Laboratory results from PubChem BioAssay (EPA / NIEHS).
Results filed as inconclusive are left out. A structure can be active in one record and inactive in another. The source made the active and inactive calls. How the source made its calls, unless noted: active means hit-call score of the fitted dose curve at least 0.9, where 1 is the maximum; inactive means score below 0.9.

Assays:
[1] = target: human Vitamin D Receptor (VDR), VDR (gene 7421) (UniProt P11473); experiment: ATG_VDR_TRANS: Attagene TRANS-FACTORIAL HepG2 Assay for human Vitamin D Receptor (VDR) (AID 2283022; active means hit-call score of the fitted dose curve at least 0.9, where 1 is the maximum)
Sequence of human Vitamin D Receptor (VDR), VDR (gene 7421) (P11473 whole entry, looked up, the tested form may be a part): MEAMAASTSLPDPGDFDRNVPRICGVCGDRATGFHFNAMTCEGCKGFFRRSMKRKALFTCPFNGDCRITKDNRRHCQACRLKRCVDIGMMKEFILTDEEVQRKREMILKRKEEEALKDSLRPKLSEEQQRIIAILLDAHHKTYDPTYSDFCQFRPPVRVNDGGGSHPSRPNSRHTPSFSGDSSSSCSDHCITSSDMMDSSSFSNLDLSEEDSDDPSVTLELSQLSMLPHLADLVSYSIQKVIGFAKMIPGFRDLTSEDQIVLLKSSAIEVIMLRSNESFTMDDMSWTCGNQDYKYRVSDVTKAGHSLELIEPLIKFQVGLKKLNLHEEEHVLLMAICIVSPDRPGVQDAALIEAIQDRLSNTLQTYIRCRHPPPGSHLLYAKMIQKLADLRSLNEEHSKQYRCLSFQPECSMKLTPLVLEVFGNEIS
Outline: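 HepG2 cells were transiently transfected with multiple GAL4-UAS reporter units, so signal reflects exogenous chimeric receptor-Gal4 activity. After 24 h compound exposure, reporter mRNA was measured by RT-PCR, fluorescent labelling and capillary electrophoresis, fitted for gain of signal versus DMSO.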

[2] = read-out: Interleukin-8 (IL8), CXCL8 (gene 3576); experiment: BSK_3C_IL8: BioMAP Diversity Plus: 3C Assay for Interleukin-8 (IL8) Biomarker Activity (AID 2283020); details: primary human endothelial cells (HUVEC); actives raise or lower the signal
Outline: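 Primary human umbilical vein endothelial cells (3C system) were exposed to test chemical for 24 h, then IL-8 was quantified by ELISA. Responses were fitted bidirectionally against DMSO vehicle as baseline.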

[3] = read-out: Monokine induced gamma interferon (MIG), CXCL9 (gene 4283); experiment: BSK_3C_MIG: BioMAP Diversity Plus: 3C Assay for Monokine induced gamma interferon (MIG) Biomarker Activity (AID 2283021); details: primary human endothelial cells (HUVEC); actives raise or lower the signal;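 on AC50: MIG protein level measured by immunoassay in the treated endothelial cultures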
Outline: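 Primary human umbilical vein endothelial cells in the 3C system were exposed to chemical for 24 h, after which MIG was quantified by ELISA. Activity was fitted bidirectionally against DMSO as negative control and baseline.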

[4] = BSK_3C_SRB: Viability Assessment in the BioMAP Diversity Plus: 3C Assay (AID 2283023); details: primary human endothelial cells (HUVEC);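 further: fitted both ways against DMSO so a hit may be signal rise or drop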
Outline: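 Primary human umbilical vein endothelial cells in the 3C system were read 24 h after compound dosing. Total protein was stained with 0.1% sulforhodamine B after 10% TCA fixation and read at 560 nm, with bidirectional fitting against DMSO as baseline.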

[5] = read-out: Matrix Metallopeptidase 1 (MMP1), MMP1 (gene 4312); experiment: BSK_BE3C_MMP1: BioMAP Diversity Plus: BE3C Assay for Matrix Metallopeptidase 1 (MMP1) Biomarker Activity (AID 2283024); details: primary human bronchial epithelial cells; actives raise or lower the signal
Outline: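 Primary human bronchial epithelial cells were dosed with test chemicals, and MMP1 levels were measured by ELISA 24 h later. Data were fitted bidirectionally against DMSO as the negative control and activity baseline.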

[6] = read-out: Pselectin, SELP (gene 6403); experiment: BSK_4H_Pselectin: BioMAP Diversity Plus: 4H Assay for Pselectin Biomarker Activity (AID 2283026); details: primary human endothelial cells (HUVEC); actives raise or lower the signal
Outline: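 Primary human umbilical vein endothelial cells were exposed to test chemical for 24 h, then cell-surface P-selectin was quantified by ELISA. Activity was fitted bidirectionally against DMSO as negative control and baseline.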

[7] = BSK_4H_SRB: Viability Assessment in the BioMAP Diversity Plus: 4H Assay (AID 2283027); details: primary human endothelial cells (HUVEC);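 further: cells exposed to compound for 24 h before staining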;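 on AC50: curves fitted both ways versus DMSO so AC50 may be loss or gain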
Outline: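 Human umbilical vein endothelial cells, 24 h after chemical dosing; total protein measured by 0.1% sulforhodamine B staining after 10% TCA fixation, read at 560 nm. Bidirectional fitting against DMSO.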

[8] = BSK_BE3C_SRB: Viability Assessment in the BioMAP Diversity Plus: BE3C Assay (AID 2283028); details: primary human bronchial epithelial cells;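 on AC50: fitted both ways so AC50 may mark signal gain or loss versus DMSO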
Outline: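 Human primary bronchial epithelial cells were exposed to test chemicals for 24 h. Total protein in parallel cultures was then measured by staining with 0.1% sulforhodamine B after 10% TCA fixation, with absorbance read at 560 nm. Activity was fitted bidirectionally against DMSO.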

[9] = read-out: Thrombomodulin, THBD (gene 7056); experiment: BSK_3C_Thrombomodulin: BioMAP Diversity Plus: 3C Assay for Thrombomodulin Biomarker Activity (AID 2283029); details: primary human endothelial cells (HUVEC); actives raise or lower the signal
Outline: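 Primary human umbilical vein endothelial cells (3C system) were exposed to chemical for 24 h, then thrombomodulin levels were measured by ELISA. Activity was fitted bidirectionally against the DMSO negative control as baseline.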

[10] = BSK_3C_Vis: BioMAP Diversity Plus: 3C Assay for Morphology Visualization (AID 2283025); details: primary human endothelial cells (HUVEC);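 further: fitted both ways so gain or loss versus DMSO counts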
Outline: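 Human umbilical vein endothelial cells in the 3C system were imaged by light microscopy 24 h after chemical dosing to record cell morphology. Activity was fitted bidirectionally against DMSO as negative control and baseline; the endpoint serves as a background control.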

CC(C)=CCCC(C)O (stereo unspecified)
outcome [1]: inactive

O=S(=O)(O)c1ccc(Cl)cc1
outcome [1]: inactive

OCCC(O)CO (stereo unspecified)
outcome [1]: inactive

C=C(C)CCCC
outcome [1]: inactive

CCCCCCCCCCCC(=O)Cl
outcome [1]: inactive

CO[Si](CCCOCC1CO1)(OC)OC (stereo unspecified)
outcome [1]: inactive

NC(=O)C(F)(F)C(F)(F)C(F)(F)C(F)F
outcome [2]: inactive
outcome [3]: inactive
outcome [4]: inactive
outcome [5]: inactive
outcome [6]: inactive
outcome [7]: inactive
outcome [8]: inactive
outcome [9]: inactive

C=C(C)C(=O)OCC(F)(F)C(F)(F)C(F)(F)C(F)F
outcome [2]: inactive
outcome [3]: inactive
outcome [4]: inactive
outcome [5]: inactive
outcome [6]: inactive
outcome [7]: inactive
outcome [8]: inactive
AC50 [9]: 21.8 µM (active)
outcome [9]: inactive

F[Si-2](F)(F)(F)(F)F
outcome [1]: inactive

CC(C)Nc1ccc(NC(C)C)c2c1C(=O)c1ccccc1C2=O
outcome [1]: inactive

CCN=c1cc2oc3cc(NCC)c(C)cc3c(-c3ccccc3C(=O)OCC)c-2cc1C
outcome [1]: inactive

CC(O)C#CC(C)O (stereo unspecified)
outcome [1]: inactive

Cc1ccc(S(=O)(=O)C(I)I)cc1
AC50 [2]: 4.26 µM (active)
AC50 [3]: 3.75 µM (active)
AC50 [4]: 5.27 µM (active)
AC50 [5]: 11.4 µM (active)
AC50 [10]: 1.85 µM (active)
AC50 [6]: 1.87 µM (active)
AC50 [7]: 1.98 µM (active)
AC50 [8]: 5.15 µM (active)
AC50 [9]: 4.78 µM (active)
